Test results from the supplement of paper PMC3334620.
Over roughly 33,000 sequences, “E-score (-0.5 to 0.5)” has its median near -0.041; the highest 2% begin near 0.37. The sample as a whole holds a higher share of the highest values than the screen did.

target: T1, Ecm22 (UniProt Q05958); assay: PBM E-score (8-mer binding enrichment) (E-score (-0.5 to 0.5)); higher = stronger / more preferred TF binding; conditions: protein concentration: 200 nM; construct: GST-full length
T1 sequence: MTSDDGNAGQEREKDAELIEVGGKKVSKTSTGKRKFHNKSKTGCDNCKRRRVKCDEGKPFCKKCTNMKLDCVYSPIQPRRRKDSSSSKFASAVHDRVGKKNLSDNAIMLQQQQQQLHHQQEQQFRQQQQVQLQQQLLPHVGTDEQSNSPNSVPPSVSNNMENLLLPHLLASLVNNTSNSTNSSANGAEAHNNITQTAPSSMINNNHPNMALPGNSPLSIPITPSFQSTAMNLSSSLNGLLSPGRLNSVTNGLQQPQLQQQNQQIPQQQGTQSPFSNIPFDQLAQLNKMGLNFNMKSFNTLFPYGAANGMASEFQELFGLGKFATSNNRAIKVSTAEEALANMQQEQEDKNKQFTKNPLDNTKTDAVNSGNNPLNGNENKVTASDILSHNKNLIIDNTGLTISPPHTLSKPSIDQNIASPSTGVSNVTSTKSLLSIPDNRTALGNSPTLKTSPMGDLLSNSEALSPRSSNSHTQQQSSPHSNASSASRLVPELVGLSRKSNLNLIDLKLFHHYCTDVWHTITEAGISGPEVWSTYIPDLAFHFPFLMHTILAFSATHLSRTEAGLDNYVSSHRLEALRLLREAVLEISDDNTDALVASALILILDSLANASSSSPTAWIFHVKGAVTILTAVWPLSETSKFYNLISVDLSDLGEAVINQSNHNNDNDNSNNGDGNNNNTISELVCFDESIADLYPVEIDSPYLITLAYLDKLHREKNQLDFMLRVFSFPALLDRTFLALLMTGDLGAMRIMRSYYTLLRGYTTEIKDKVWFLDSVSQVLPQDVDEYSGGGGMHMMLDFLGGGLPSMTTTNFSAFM
Method in brief: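 Universal all-10-mer Agilent arrays, fresh or stripped once, were converted to double-stranded form by primer extension. GST-tagged yeast transcription factors from PURExpress in vitro transcription/translation, full-length or DNA-binding domain only, were applied at about 100-200 nM and detected with fluorescent anti-GST. After masliner normalisation, the Universal PBM Analysis Suite scored each ungapped eight-base word together with its reverse complement by E-score.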

Row | Sequence | PBM E-score
1 | CCGAGGCC | 0.117
2 | CAAGCGGG | -0.0323
3 | CGTTTATA | 0.426
4 | AGTCCAAA | -0.108
5 | AGATCGTG | -0.0112
6 | CGACGAGA | 0.08
7 | CTACCAAG | -0.23
8 | CGTAAAAA | 0.404
9 | ACGAGATA | 0.346
10 | GCTTTTGA | -0.115
11 | AACGATAG | 0.345
12 | GAGTCACA | 0.0764
13 | TCATACGA | 0.463
14 | ACCACAAC | 0.0744
15 | AACCGTTA | 0.0731
16 | ATGAGAGA | -0.0934
17 | CACGACGC | 0.119
18 | GGTCGTTA | 0.339
19 | AGACGAAT | 0.0921
20 | CCGTTCCG | 0.441
21 | TTATAGAA | -0.0153
22 | CAGAATCG | 0.17
23 | GGGTACAA | -0.0303
24 | CCACGAGC | -0.0179
25 | CTACAGTC | -0.0606

Row | Sequence | PBM E-score
26 | AAACGACG | 0.465
27 | GTATAAAC | 0.403
28 | CCGCTACG | 0.339
29 | ACACGATA | 0.152
30 | TACGTATA | 0.401
31 | CTCCTTCC | -0.152
32 | AACGAAGA | 0.421
33 | AAGCATTC | -0.157
34 | ATTGCAGG | -0.00797
35 | CAAGATCG | 0.122
36 | CGTACAGA | 0.382
37 | CGCATACC | 0.16
38 | CAACGAAC | 0.272
39 | ATATAGGC | -0.00233
40 | ACAGTAAC | 0.00997
41 | CGATAGCG | 0.128
42 | ATCCTGCC | -0.0749
43 | ACGTTTCA | 0.107
44 | ACGAGAAC | 0.4
45 | AGCAACGG | 0.203
46 | TATACGCA | 0.415
47 | AGTACACA | 0.18
48 | CCGTATGC | 0.268
49 | ACGTTTAC | 0.304
50 | GAAATTGC | 0.0049

Row | Sequence | PBM E-score
51 | CCCCTAGC | -0.254
52 | CACCAATA | -0.0897
53 | CAATGACG | -0.147
54 | GACAGGCA | -0.0606
55 | GGCATCCC | -0.315
56 | CCCGAGCG | 0.173
57 | AACATTCT | -0.0433
58 | CGCGCGGC | 0.225
59 | GAAACGAC | 0.41
60 | ATACGGTC | 0.383
61 | GGTACACC | 0.0576
62 | ACGGGTCG | 0.267
63 | CGGTACGC | 0.315
64 | CGTTCCAA | 0.365
65 | CCTATGGA | -0.192
66 | TCCAGCGA | -0.115
67 | AGTTTAAG | -0.127
68 | GTTAAACA | 0.00429
69 | CGTATTTA | 0.369
70 | CCCTCGGA | 0.211
71 | CTGTGCCA | -0.185
72 | AACGTCGA | 0.178
73 | GACGATCA | -0.0466
74 | CTCGTTTC | 0.453
75 | CCGCTTAA | 0.291

Row | Sequence | PBM E-score
76 | CCATACGC | 0.218
77 | GGGAACGA | 0.492
78 | ACGCTCGG | 0.21
79 | CGTACATC | 0.353
80 | CCCCGTAC | 0.377
81 | CACGTTTC | -0.0133
82 | ACGGAGCC | -0.084
83 | ACGAGTGG | 0.331
84 | CCCCGTAG | 0.0215
85 | ACGAGGTA | 0.413
86 | GCACGTAC | 0.168
87 | AGACGAAC | 0.295
88 | ATATACAA | 0.0401
89 | AACGTCGG | 0.17
90 | CGACCGCC | 0.137
91 | ATTGACTC | -0.0667
92 | ACGTACCG | 0.301
93 | CATACGAG | 0.481
94 | AAATACGA | 0.451
95 | TAATACCA | 0.0168
96 | ATCGTATC | 0.418
97 | TCGTAGCA | 0.419
98 | ACTCGCTC | 0.354
99 | CGTACCCA | 0.406
100 | CATACGGG | 0.36

Row | Sequence | PBM E-score
101 | ACTGTACC | -0.0754
102 | CGTCTCAC | 0.0419
103 | ATTTACGG | 0.31
104 | GTGTCGCA | 0.162
105 | ACGAGAGA | 0.353
106 | AACGATGA | 0.386
107 | ACACCCCT | -0.271
108 | GAACGACA | 0.456
109 | GCTTCCCC | -0.098
110 | CGTACCTC | 0.435
111 | GGATCCCC | -0.0315
112 | ACGACAGC | 0.319
113 | ATTACGTG | -0.0556
114 | AACGAATA | 0.371
115 | CCCCCTGC | -0.162
116 | CCGGAACA | -0.0629
117 | CTGCCTCA | -0.257
118 | CACGTAGA | -0.0914
119 | TCCGAGCA | 0.236
120 | CCGAGGGC | 0.203
121 | GATGAGGA | -0.0394
122 | ACCGAGCC | 0.245
123 | AAGAACGT | 0.101
124 | TATGCAGA | 0.0611
125 | ACGGGGGA | 0.16

Row | Sequence | PBM E-score
126 | CCTCGGGC | 0.0916
127 | ATCTCGAG | -0.0735
128 | CTGCAAAA | -0.0893
129 | CACATACG | 0.335
130 | AACGAGTG | 0.421
131 | GCGACCGA | 0.218
132 | AATCTGGA | -0.119
133 | ACCATAGC | -0.261
134 | GTCGCTAA | 0.289
135 | CACAACTC | 0.144
136 | GAACGATA | 0.416
137 | CCGTCGGA | 0.0756
138 | AAGACGCG | -0.012
139 | TCGACAAA | 0.178
140 | TGGCACCA | -0.213
141 | AAAGATGT | -0.0546
142 | GCCCAACC | 0.0862
143 | CTGTCGAA | -0.00303
144 | ACGTACAG | 0.186
145 | CGTGTGCA | -0.0516
146 | ACCGAGTG | 0.159
147 | AGCCACGC | -0.14
148 | ACCGAGCT | 0.235
149 | TATCGTAA | 0.363
150 | GGCGTTAA | -0.0419

Row | Sequence | PBM E-score
151 | CTAACCGA | 0.372
152 | AGGAGGCA | -0.294
153 | AATTTTGA | 0.0335
154 | TAAACGTA | 0.38
155 | GATCGATC | 0.171
156 | TAGGGAGA | -0.252
157 | TGTACACA | 0.0209
158 | ATTACGAA | 0.349
159 | ACTCGGTC | 0.229
160 | GCTCGTAA | 0.451
161 | CTTGCCGA | -0.0634
162 | ACGACCTC | 0.337
163 | CACGATAA | 0.00212
164 | AGTTTAAA | 0.0639
165 | CGCTCACC | 0.112
166 | TGTATCAA | -0.0485
167 | GAGTCGGA | 0.0868
168 | CTACGGTA | 0.0823
169 | ACGTACAA | 0.298
170 | ACACGGTA | 0.108
171 | AACGACTC | 0.388
172 | AGTGCCAA | -0.0554
173 | ATACGGGG | 0.386
174 | CGATACGA | 0.454
